RGS4 inh = inhibitors of human regulator of G protein signaling 4; AID 504845; Transcreener GDP fluorescence polarization, RGS4-accelerated GTP hydrolysis; 0.039% of 390,000 active; P49798; Potency, µM (doses to about 114 µM), actives largely listed as inhibitors; also: nearly all actives have a fitted effect of over 75% in size
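MLSMR compounds (23 nl, pin-transferred) preincubated 10 min at room temperature with a 500nM (2x) first reagent, then RGS4 at 900nM (2x) plus Transcreener GDP mix added; fluorescence polarization (620/688 nm) read before and after 90 min at 30 °C.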
p53 reactivation = mutant p53 re-activation in reporter cells | H1299 p53-A138V BP100-luciferase reporter, luminescence, 24 h | Potency, µM (titrated, usually from 92.2 µM), actives largely listed as activators | 0.063% of 320,000 active | AID 504706; also: nearly all actives have a fitted effect of over 45% in size
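p53-null H1299 cells stably carrying temperature-sensitive p53-A138V and a BP100-luciferase reporter were pinned with compounds (4-point, 1:5 series) and held 24 hrs at 37 deg C. Luminescence was read 10 min after detection reagent.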
PTHR1 agonist = agonists of human PTHR1 parathyroid hormone receptor; Q03431; HEK293 GP2 PTHR1 cells, GloSensor cAMP luminescence, 1 h; Potency, µM (series often up to 115 µM), usual class: activators; 0.075% of 410,000 active; AID 743266; also: nearly all actives have a fitted effect of over 55% in size
Target sequence (Q03431 whole entry, looked up): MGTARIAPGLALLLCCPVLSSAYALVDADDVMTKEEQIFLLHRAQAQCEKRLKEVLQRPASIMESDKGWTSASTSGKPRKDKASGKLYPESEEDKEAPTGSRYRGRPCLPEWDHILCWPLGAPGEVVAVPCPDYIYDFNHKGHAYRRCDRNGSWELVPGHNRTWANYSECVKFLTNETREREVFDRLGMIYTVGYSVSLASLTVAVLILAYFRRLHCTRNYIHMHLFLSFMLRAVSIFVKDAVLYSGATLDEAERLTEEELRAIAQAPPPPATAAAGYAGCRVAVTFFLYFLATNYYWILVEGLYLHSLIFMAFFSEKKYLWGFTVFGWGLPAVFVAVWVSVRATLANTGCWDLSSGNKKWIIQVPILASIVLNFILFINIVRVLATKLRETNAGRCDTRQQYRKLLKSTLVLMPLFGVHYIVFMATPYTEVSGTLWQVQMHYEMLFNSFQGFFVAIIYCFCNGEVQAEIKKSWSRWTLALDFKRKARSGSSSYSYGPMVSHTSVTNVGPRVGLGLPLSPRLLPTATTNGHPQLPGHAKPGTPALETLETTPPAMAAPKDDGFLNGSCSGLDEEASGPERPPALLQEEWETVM
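HEK-293-derived GP2 cells expressing PTHR1 and a GloSensor cAMP reporter, 3,000/well, plated overnight, given luciferin plus IBMX (each 0.5 mM as added) for 1 h at 37 °C, then compound for 1 h at 37 °C. Luminescence was read after 15 min at room temperature.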
LDHA inh = inhibitors of human lactate dehydrogenase A. P00338. activity change, % (values are at about 110 or 230 µM). purified LDHA, NADH/diaphorase-resazurin fluorescence; hits give low values. 0.15% of 480,000 active; in the data active = activity change below about -30%; inconclusive = mostly about -25% to -30%
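Remaining NADH was detected by diaphorase (0.133 mg/mL) converting 37 µM resazurin to fluorescent resorufin, read at 0 and 20 minutes. The preceding 5-minute room-temperature reaction used 2 nM LDHA, 0.2 mM sodium pyruvate and 0.06 mM NADH at pH 7.4.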
BRCA1 expr act = activators of BRCA1 expression; MCF7-BRCA1-FFLuc reporter, luminescence, 48 h; response scale: scaled: vehicle 0%, 10 µM genistein 100%; Potency, µM (titrated, usually from 46.1 µM), actives largely listed as activators; 1.1% of 380,000 active; also: nearly all actives have a fitted effect of over 80% in size
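MCF7-BRCA1-FFLuc cells, 2000/well in phenol-red-free MEM, attached 2 h then treated 48 h at 37 C. Luciferase luminescence read 15 min after reagent; normalized to genistein maximum activation (10microM) and DMSO, concentration-response fitted.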
Numbers stand for hits; n = inactive; u = inconclusive; x = no result given; [ ] = remark or other dose. A selection: hits, their analogues and other compounds. The true share with any hit is near 1.1%. Unless noted, calls follow the shape of the dose curve; as a rule, active = well fitted curve in the direction sought with a large enough effect; inconclusive = small, poorly fitted or top-dose-only effect, or another doubt; inactive = no such curve, though single readings can be large; an effect the other way counts as inactive or inconclusive.

SMILES	RGS4 inh	p53 reactivation	PTHR1 agonist	LDHA inh	BRCA1 expr act
Cc1ccc(N=Nc2c(N)nn(-c3ccccc3)c2N)cc1	n	u	n	n	n
Nc1nc(-c2cc(-c3ccccc3)no2)cs1	n	u	n	n	u
Cn1c2ccccc2c(=O)c2ccc(Cl)cc21	x	x	n	n	14µM
O=C1c2ccccc2NC(c2ccc(-c3cccs3)o2)N1O (configuration not stated)	n	u	n	n	u
N#Cc1cccc(S(=O)(=O)Nc2c(NC3CCCC3)c3ccccc3oc2=O)c1	x	x	x	n	x
COc1cc(-c2noc(-c3ccc(S(=O)(=O)NC4CC4)o3)n2)ccc1OC(C)C	x	x	x	n	x
Cc1noc(C)c1COC(=O)/C=C/c1ccc(Br)o1	x	x	x	n	x
CC(C)C(=O)Nc1cccc(NC(=O)c2cc3ccccc3o2)c1	n	u	n	n	10µM
Cc1ccc(NC(=O)c2ccoc2C)cc1C	n	u	n	n	6.3µM
O=C(CCNC(=O)NCc1nc2c(cnn2-c2ccccc2)c(=O)[nH]1)NCc1ccccc1	x	x	x	n	x
COc1ccc(C(=O)c2ccccc2)c(OC(=O)c2ccccc2Sc2ccccc2C#N)c1	x	x	x	n	x
COC(=O)Cc1cc(=O)n(-c2nc3ccccc3[nH]2)[nH]1	n	n	n	-40	n
O=C(NCCc1ccccc1)c1cnc2n(c1=O)CCS2	n	u	n	n	7.08µM
O=C(O)C(c1ccccc1)N1C(=O)/C(=C\c2ccc(-c3ccccc3Cl)o2)SC1=S (configuration not stated)	u	n	n	-30	n
O=C(COc1ccccc1[N+](=O)[O-])Nc1ccc2c(c1)CCC2	n	u	n	n	10µM
CCC(=O)Nc1ccc(Cl)c(-c2nc3ccc(C)cc3o2)c1	x	x	x	n	x
O=C(Nc1ccc2c(c1)OCO2)OCc1ccccc1	n	u	n	n	2.2µM
O=C(CSc1nnc(-c2ccc(Cl)cc2)n1CC1CCCO1)Nc1ccc2c(c1)OCO2 (configuration not stated)	x	x	x	n	x
Cc1nc2ccc(NC(=O)Cc3cccs3)cc2s1	n	n	n	n	3.5µM
CC(C)COc1ccc(C(=O)NCC2OCCc3ccccc32)cc1 (configuration not stated)	n	x	n	n	x
CCOc1ccc2oc(C(=O)Nc3ccc4c(c3)OCO4)c(C)c2c1	n	u	n	n	2.8µM
COCC(=O)N1CCN(c2oc(-c3cccc(C)c3)nc2S(=O)(=O)c2ccc(F)cc2)CC1	x	x	x	n	x
COC(=O)c1c(-c2ccc(S(C)(=O)=O)cc2)sc2ccc(OC)cc12	u	u	n	n	4.5µM
O=C(NCCc1csc(-c2ccccc2)n1)c1ccco1	n[11.4 µM]	n	n	n	n
Cc1sc(=NC(=O)c2ccco2)n(C)c1-c1ccc(Cl)cc1	n	u	n	n	6.3µM
SMILES	RGS4 inh	p53 reactivation	PTHR1 agonist	LDHA inh	BRCA1 expr act
S=C(NCc1ccccc1Cl)Nc1cc(Cl)cc(Cl)c1	x	x	x	n	x
Cc1ccccc1CN1CCN(Cc2ccccc2C(F)(F)F)CC1	n	n	n	-39	n
O=C(/C=C\c1ccco1)c1ccc(NC(=O)c2ccco2)cc1	u	n	n	n	1.8µM
COc1ccc(C(=O)Cc2ccccc2OC(=O)c2ccccc2)cc1	x	x	x	n	x
CCOc1ccc2c(c1)c(=O)c(S(=O)(=O)c1ccccc1)cn2CC(=O)Nc1cccc(Cl)c1	x	x	x	n	x
O=C(Nc1ccc(N2CCCC2)cc1)c1cc2ccccc2o1	n	x	n	n	8.9µM
CC(/C=N/Nc1nnc(C)c(=O)[nH]1)=C\c1ccccc1	n	n	n	n	10µM
Cc1ccc(NC(=O)CN2C(=O)N/C(=C\c3cccn3-c3ccc(C(=O)NC#N)cc3)C2=O)cc1	x	x	x	-37	x
Cc1ccc(-n2nc(C)c(C(=O)N3CCc4ccccc4C3)c2-n2cccc2)cc1	x	x	x	n	x
CC[N+](C)(CC#CC(O)(c1ccccc1)C1CCCC1)C(C)C (configuration not stated)	x	x	x	n	x
CNc1nnc(SCc2coc(-c3ccccc3)n2)s1	x	x	x	n	x
COC(=O)c1ccccc1OCCOc1ccccc1C(=O)OC	n	n	n	n	n
N/C(Cc1cccs1)=N\OC(=O)COc1ccc(Cl)cc1Cl	n	n	n	n	11µM
CCc1ccc(NC(=S)N2CCN(C)CC2)cc1	n	u	n	n	11µM
O=C(N/N=C/c1ccc(O)cc1)c1cc[n+](Cc2ccccc2)cc1	n	n	n	n	n
Cc1ccc2c(CN3CCC(C)CC3)cc(=O)oc2c1	n	u	n	n	3.2µM
Nc1c(C(=O)Nc2ccccc2)nnn1-c1ccc2c(c1)OCCO2	n	x	n	n	n
COC(=O)c1ccc(NC(=O)CN(c2ccc(OC)cc2)S(C)(=O)=O)cc1	n	u	n	n	11µM
Cc1nn(-c2ccc(Cl)nn2)c(=O)c2ccccc12	n	n	n	n	11µM
Cc1oc2cc(OCCN3CCC(C(N)=O)CC3)ccc2c(=O)c1-c1ccc(Br)cc1	x	x	x	n	x
Cc1cc(/C=N/Nc2ccc([N+](=O)[O-])cn2)c(C)n1-c1ccccc1	n	n	n	n	10µM
CC(C)(C)n1ncc2c(=O)n(CC(=O)Nc3ccc(Cl)cc3)cnc21	n	n	n	n	n
CCNc1c(NC(=O)Nc2ccccc2Cl)c(=O)oc2ccccc12	x	x	x	n	x
Nc1ccccc1Nc1cc(-c2ccccc2)nn1-c1cccc(Cl)c1	n	n	n	n	n
O=C(CCc1nc(-c2ccc(Cl)cc2)no1)Nc1cccc(S(=O)(=O)NC2=NCCC2)c1	x	x	x	n	x
SMILES	RGS4 inh	p53 reactivation	PTHR1 agonist	LDHA inh	BRCA1 expr act
Cc1c(C(=O)c2ccccc2)oc2ccc3ccccc3c12	n	u	n	n	10µM
COc1ccc(C(=O)c2ccccc2O)c(O)c1	n	n	n	n	n
Cc1ccc(C(=O)NC(=S)Nc2cccnc2Cl)cc1	n	x	n	n	11.2µM
Cn1c(CN2CCCC2)nc2cc(NC(=O)c3ccco3)ccc21	n	n	n	n	5.6µM
Fc1ccc(-c2ccc(Nc3cccc(F)c3)nn2)cc1	n	n	n	n	u
CC(C)N(CCNC(=O)c1cc2cc(F)ccc2[nH]1)C(C)C	x	x	x	n	x
O=C(COc1ccc2c(c1)CCC2)N1CCc2ccccc21	n	n	n	n	10µM
COc1ccc(C(=O)N2CCc3ccccc32)cc1	n	n	n	n	11µM
COc1cccc(C2Nc3ccccc3C(=O)N2c2ccc(F)cc2)c1O (configuration not stated)	n	u	n	n	7.9µM
Cc1cccc(NC(=O)c2cnn3ccccc23)c1C	n[11.4 µM]	n	n	n	13µM
Cn1c(SCc2ccccc2F)nc2cccnc21	n	u	n	n	6.3µM

From PubChem
